Bioassay records (PubChem)
The list is not random: actives were taken first. Their share in the collection is about 2.1%.
CHT block: inhibitors of human choline transporter CHT. 310,000 compounds, 0.86% hits. B-score at 10 µM. Q9GZV3. CHT-expressing cells, membrane potential dye, choline response; stronger effect = lower value;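 active means B-score over 3 SD under the library average, and starting fluorescence ratio not unusually high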;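 further: choline stimulus applied at its EC90 after an EC20 pre-addition; B-score computed on integrated fluorescence ratio after choline addition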
CHT allo act: human CHT allosteric activation | Q9GZV3 | CHT-expressing cells, membrane potential dye, choline EC20; stronger effect = higher value; LV-AA mutant CHT in HEK293 cells | B-score at 10 µM | 310,000 compounds, 0.49% hits | AID 488977;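 active means initial fluorescence not abnormally high and integrated response B-score, plate-corrected, over 3 SD above library mean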
EP2 antag: EP2 receptor (human) inhibition; 260,000 compounds, 0.52% hits; inhibition, % at 25 µM; C6 glioma cells expressing human EP2, cAMP TR-FRET; cells stimulated with saturating PGE2;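 active means percent inhibition above 40 after rounding to a whole number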;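 further: rat C6 glioma host cells with rolipram phosphodiesterase inhibitor present; the protocol text gives 20 µM as final concentration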
Target sequence (P43116 whole entry, looked up): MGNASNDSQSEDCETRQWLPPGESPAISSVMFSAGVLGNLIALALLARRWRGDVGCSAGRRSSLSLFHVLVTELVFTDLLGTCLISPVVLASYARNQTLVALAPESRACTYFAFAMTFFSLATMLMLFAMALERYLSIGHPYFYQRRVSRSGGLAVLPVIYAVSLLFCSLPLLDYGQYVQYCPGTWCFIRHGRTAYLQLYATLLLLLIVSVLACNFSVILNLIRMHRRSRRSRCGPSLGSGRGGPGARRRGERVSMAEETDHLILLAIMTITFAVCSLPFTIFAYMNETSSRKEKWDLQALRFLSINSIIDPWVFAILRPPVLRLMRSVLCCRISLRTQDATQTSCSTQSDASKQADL
EP2 mod: modulates human prostaglandin E2 receptor EP2 signaling | P43116 | EP2-expressing cells, cAMP HTRF FRET, PGE2 co-stimulation | induction, % at 25 µM | 260,000 compounds, 0.83% hits | AID 940;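 active means compounds whose cAMP rise, as percent of the full-agonist control response, exceeds 60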;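 further: rat C6 glioma line stably carrying human EP2 under a CMV promoter; the protocol text gives 20 µM as final concentration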
CHT activ conf: confirmation of human choline transporter (CHT) activators | shares compounds with CHT allo act | CHT-expressing cells, membrane potential dye fluorescence (FDSS); % of choline EC20–EC90 response window; HEK293 expressing CHT LV-AA mutant; choline added at its EC20 | 2,500 compounds, 91% hits | activation, % at 10 µM;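 active means primary screen active, with duplicate mean activation above negative control mean plus 3 SD, cut at about 11% in these data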
HEK293 MP dye: CHT activator counter-screen hit in parental HEK293 cells | shares compounds with CHT allo act | membrane potential dye fluorescence (FDSS); measured after EC20 choline addition | ratio readout change at 10 µM, hits read low | 2,500 compounds, 62% hits | AID 623908;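 active means duplicate-averaged ratio beyond 3 SD from buffer wells, up or down, though filed actives are nearly all decreases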
Large screens that a line does not name were inactive (follow-up assays come after a bar, where shown).

Cc1nc2c(c(=O)[nH]1)CN(Cc1c(C)oc3ccccc13)CC2	none (no result: CHT block, CHT allo act)
CCN1CCCC(Sc2nc3c([nH]2)c(=S)n(C)c(=O)n3C)C1 (stereo unspecified)	none | CHT activ conf 29.0 | HEK293 MP dye -25.7
OCCN1CCN(c2cc(-c3ccccc3)c3ccccc3n2)CC1	none
C=CCn1c(SCC(=O)c2ccc(C)cc2)nc2sc(C)cc2c1=O	none (no result: CHT block, CHT allo act)
Cc1cc(C)nc(/N=C(\N)N2CCCCC2)n1	CHT allo act 6.9 | CHT activ conf 52 | HEK293 MP dye -41
Cc1cc(NC(=O)c2ccc3c(c2)C(=O)N(Cc2cccnc2)C3=O)no1	none | CHT activ conf 26 | HEK293 MP dye -27
O=C(CSc1ncnc2nc[nH]c12)c1ccc(Cl)cc1	none (no result: EP2 antag, EP2 mod)
CC(=O)n1cc(/C=N/NC(=O)c2ccc([N+](=O)[O-])cc2)c2ccccc21	none (no result: EP2 antag, EP2 mod)
Cn1c(N=Nc2ccccc2)nc2ccccc21	CHT allo act 6.4 | CHT activ conf 29 | HEK293 MP dye -53
CCOc1ccc(N=Nc2c(=O)[nH]n3c(C)cc(C)nc23)cc1	none | CHT activ conf 42.0 | HEK293 MP dye -48.7
CCOC(=O)c1cc(C(C)=O)c(=O)[nH]c1C	none
CC(C)(C)NC(=O)CSc1nc2ccccc2n1Cc1ccc(Cl)cc1	none (no result: CHT block, CHT allo act)
CC1CCc2c(sc3ncnc(SCC(=O)Nc4ccc(C(=O)O)cc4)c23)C1 (stereo unspecified)	none (no result: EP2 antag, EP2 mod)
Cc1ccccc1Cn1cnc2c([N+](=O)[O-])c(C)c(C)cc21	none
COc1ccccc1NC(=O)N(Cc1cc2cc(C)cc(C)c2[nH]c1=O)C1CCCC1	none (no result: CHT block, CHT allo act)
Cc1cc(Nc2ccccc2O)c2ccccc2n1	CHT allo act 6.7 | CHT activ conf 39 | HEK293 MP dye -37
Cc1cc2nc(-c3ccc(SCC(=O)N4CCOCC4)nc3)[nH]c2cc1C	none
Cc1cc2c(=O)n(CC(=O)N3CCn4c(C)ccc4C3C(C)C)cnc2s1 (stereo unspecified)	none (no result: CHT block, CHT allo act)
COC(=O)CCCC1=CC2=C(c3ccccc3)C(=O)C(C)(OC(=O)C3CCCC3)C(=O)C2=CN1Cc1ccco1 (stereo unspecified)	CHT allo act 9.1 | CHT activ conf 47 | HEK293 MP dye inactive
O=C(CCCCCCCCN1C(=O)c2ccccc2C1=O)N1CCOCC1	none
CCN(CC)CCn1c(=N)n(CC(=O)c2ccc(Br)s2)c2ccccc21	CHT allo act 6.41 | CHT activ conf 21.2 | HEK293 MP dye inactive
COC(=O)c1sc2ncn(Cc3cccc4ccccc34)c(=O)c2c1C	none (no result: CHT block, CHT allo act)
COc1cc(/C=C2/C(=N)N3C(=NC2=O)SN=C3S(C)(=O)=O)ccc1OS(=O)(=O)c1ccc(C)cc1	none (no result: EP2 antag, EP2 mod)
COc1cccc(C(C(=O)NC2CCCC2)N(C(=O)c2ccco2)c2ccc3c(c2)CCC3)c1OC (stereo unspecified)	none (no result: CHT block, CHT allo act)
Cc1cc(N2CCN(Cc3cn(C)nc3-c3ccccc3F)CC2)cc(C)n1	none | CHT activ conf 77 | HEK293 MP dye -74
Cn1c(=O)c([N+](=O)[O-])c(NCCCn2ccnc2)c2ccccc21	none | CHT activ conf 58 | HEK293 MP dye -55
O=[N+]([O-])c1cc(C(F)(F)F)cc([N+](=O)[O-])c1NCCN1CCNCC1	none (no result: EP2 antag, EP2 mod)
COc1cc2c(cc1OC)C(c1cccs1)N(C(=S)NC(C)C)CC2 (stereo unspecified)	CHT allo act 8.7 | CHT activ conf 14 | HEK293 MP dye inactive
COc1ccc(C2CC(c3ccc(F)cc3)Nc3ncnn32)cc1OC (stereo unspecified)	none (no result: CHT block, CHT allo act)
CCN(CC)CCn1c(=N)n(CC(O)COc2ccccc2)c2ccccc21 (stereo unspecified)	CHT allo act 7.25 | CHT activ conf 21.1 | HEK293 MP dye inactive
Cc1cc(N2CCCC2)nc2ccc(NC(=S)NC(C)C)cc12	none | CHT activ conf 21 | HEK293 MP dye -51
CCOCCCNC(=S)Nc1ccc2nc(N3CCCC3)cc(C)c2c1	none | CHT activ conf 32 | HEK293 MP dye -52
CN1CCN(c2nc(N3CCN(CCO)CC3)nc3ccccc23)CC1	CHT allo act 11 | CHT activ conf 37 | HEK293 MP dye -102
CC(Sc1nnc(-c2ccc(Cl)cc2Cl)n1Cc1ccccc1)C(=O)Nc1nccs1 (stereo unspecified)	CHT allo act 7.1 | CHT activ conf 35 | HEK293 MP dye inactive
COCCNc1nc(-c2ccccc2)nc2ccccc12	none | CHT activ conf 31 | HEK293 MP dye -36
CCN1CCN(c2nc(NCCO)c3ccccc3n2)CC1	CHT allo act 8.87 (no result: EP2 antag, EP2 mod) | CHT activ conf 75.9 | HEK293 MP dye -79.1
COc1ccc2c(c1)cc(C)c1nn(CC(=O)NC(C)(C)C)c(=O)n12	none (no result: CHT block, CHT allo act)
CC(C)(C)n1nnnc1C(c1ccc(C#N)cc1)N1CCCC2(CCCCC2)C1 (stereo unspecified)	none | CHT activ conf 52 | HEK293 MP dye inactive
CN1CCN(c2ccc(S(=O)(=O)N3CCCCC3)cc2NC(=O)c2ccc(C#N)cc2)CC1	none | CHT activ conf inactive | HEK293 MP dye inactive
COc1ccccc1C(=O)N1C(CC(=O)Nc2cc(Cl)ccc2C)C(=O)NC2CCCCC21 (stereo unspecified)	none | CHT activ conf 24.5 | HEK293 MP dye inactive
CCOC(=O)c1ccc(NC(=O)Nc2ccon2)cc1	none | CHT activ conf 30 | HEK293 MP dye inactive
CCOC(=O)N1CCC(n2c(SCC(=O)N3CCCC3)nc3ccccc3c2=O)CC1	none
Cc1ccc(C)c(S(=O)(=O)N2CCN(C(=O)c3cc(S(=O)(=O)NCc4ccccc4)ccc3C)CC2)c1	none (no result: EP2 antag, EP2 mod) | CHT activ conf 22 | HEK293 MP dye inactive
CCCCn1c(CCNC(=O)CCC)nc2ccccc21	none
COc1ccccc1N1C(=O)C2CC(C)=C(C)CC2C1=O (stereo unspecified)	none
Cc1cccn2c(=O)c(C=O)c(N3CCN(c4ccccc4)CC3)nc12	none
Cc1ccc(CNc2c(-c3cnc(N(C)C)nc3)nc3cnccn23)cc1	none (no result: CHT block, CHT allo act, EP2 antag)
Cc1oc(-c2ccc(F)cc2)nc1C(=O)NCc1nc(-c2ccccc2)no1	none (no result: CHT block, CHT allo act)
COc1cccc(C(=O)Nc2cc([N+](=O)[O-])ccc2N2CCN(C)CC2)c1	CHT allo act 9.69 | CHT activ conf 48.8 | HEK293 MP dye -82.3
CC1=CC(C)(C)N2C(=O)C(=O)c3c4c(cc1c32)OCO4	none (no result: CHT block, CHT allo act)
CC(C)(C)c1ccc(NC(=O)N2CCCN(c3c(Cl)cncc3Cl)CC2)cc1	none | CHT activ conf 12 | HEK293 MP dye inactive
COc1cccc(C(NC(=O)c2ccccn2)c2nccn2C)c1OC (stereo unspecified)	none (no result: CHT block, CHT allo act, EP2 antag)
CN1CCN(c2ccc([N+](=O)[O-])cc2NC(=O)c2ccccc2)CC1	CHT allo act 8.48 | CHT activ conf 62.2 | HEK293 MP dye -87.8
COc1cccc(C(=O)Nc2c(C(N)=O)oc3ccccc23)c1	none
CCCCN(CCCC)CC(O)COc1ccccc1C(=O)Nc1ccccc1 (stereo unspecified)	CHT allo act 7.1 | CHT activ conf inactive | HEK293 MP dye inactive
Cc1ccc(NC(=O)CN(C)C(=O)Cn2ccsc2=N)cc1	none
